Screening data (PubChem BioAssay)
PriA SSB inh: blocks PriA binding to SSB C-terminal tail; AID 1272365; actives 0.6% (n = 430,000); AlphaScreen SSBct-PriA binding, biotinylated peptide; inhibition, % at 33 µM; in the data active means inhibition mostly above about 37%, no sharp cut-off; inactive means mostly below about 20%;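 further: plate controls were negative control peptide for no effect and reference peptide for full effect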
BJeLR lethal: BJeLR cell viability loss; inhibition, % (concentration not given with the values); actives 0.17% (n = 300,000); BJeLR (HRASV12) viability, CellTiter-Glo ATP luminescence, 48 h; in the data active means inhibition above about 50%
MazF activator: MazEF (E. coli) toxin RNase activation; FAM/BHQ RNA-DNA oligo cleavage fluorescence, 5 h; activation, % at 20 µM; actives 0.32% (n = 350,000); AID 504720; in the data active means activation above about 50%
Target sequence (P0AE70 whole entry, looked up): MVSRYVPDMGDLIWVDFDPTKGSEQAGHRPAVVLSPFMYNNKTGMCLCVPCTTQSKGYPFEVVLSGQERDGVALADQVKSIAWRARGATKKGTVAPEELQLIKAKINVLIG
Sa RN4220 lethal: S. aureus RN4220 growth inhibition; OD600, 16 h; inhibition, % (test concentration not listed); actives 0.33% (n = 330,000); in the data active means inhibition above about 85%;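 further: plate controls were untreated cells for no effect and reference antibiotic for full effect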
ugtP null kill: growth inhibition of S. aureus ugtP deletion strain; S. aureus RN4220 ugtP deletion, OD600 growth, 16 h; growth inhibition, % (no concentration beside the values); actives 0.54% (n = 330,000); AID 1259309; in the data active means growth inhibition above about 68%;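 further: plate controls were untreated wells for no effect and antibiotic for full effect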
The depositor's hits bear a star; i = inactive; / = no result shown. A selection: hits, their analogues and other compounds. The true share with any hit is near 1.2%.

SMILES	PriA SSB inh	BJeLR lethal	MazF activator	Sa RN4220 lethal	ugtP null kill
N=c1c[n+](C2CCCCC2)[n-]o1	-11.2	-1.4	7.6	5.3	13.1
O=S(=O)(/C(=C/c1ccc(C(F)(F)F)cc1)c1nc2ccccc2[nH]1)c1ccccc1	-6.3	67.9*	-3.2	38.1	11.4
CCc1cc(=O)oc2cc(OCC(=O)NCCCn3ccnc3)ccc12	38.7*	3.5	-23.0	-7.3	-4.5
Cc1ccc2c(c1)C(c1ccncc1)=NNC(c1ccccc1)=N2	-15.4	3.1	-2.4	1.3	0.7
COc1ccc(S(=O)(=O)NCCNc2cc(N3CCCC3)cnn2)cc1C	-9.0	/	/	/	/
Cc1ccc(Nc2c(-c3ccccn3)nc3cccc(C)n23)cc1	101.1	37.1	-1.6	100.7*	100.4*
Cc1c(Cl)c(C(=O)NNC(=S)NCc2ccco2)nn1C	-3.1	-12.5	-1.4	2.4	11.1
C(=Cc1c[nH]c2ccccc12)c1ccc2ccccc2n1	-8.5	/	6.1	-3.7	6.2
CC1(C)C2CCC1(C)C(OCC[N+](C)(C)CC(=O)OC1CCCCC1)C2 (stereo unspecified)	3.4	4.4	26.2	76.5	99.9*
Cc1onc(-c2ccccc2Cl)c1C(=O)N1CCC(CSc2nccn2C)CC1	-18.0	/	/	/	/
Cc1noc(NC(=O)c2cccc(C(F)(F)F)c2)c1Cl	3.3	6.1	-18.9	8.4	1.6
O=C(Nc1ccc(F)c(Cl)c1)Nc1csc2ccccc12	0.3	0.5	19.5	100.0*	100.2*
O=C(Cc1ccc(Cl)cc1)NCCOc1ccc2nnc(-c3cccc(F)c3)n2n1	-9.0	/	/	/	/
Cc1cccc(Nc2nc(-c3sc(C)nc3C)cs2)c1	-14.2	-3.4	-32.8	-7.0	89.9*
Cc1ccc(NC(=O)CC2S/C(=N/N=C/C=C/c3ccccc3)NC2=O)cc1Cl (stereo unspecified)	/	-5.5	54.8*	/	/
Cc1ccc2ccc3cccnc3c2n1	50.3*	-21.3	11.5	/	/
O=C(Nc1nc(-c2ccccn2)cs1)c1ccncc1	157.0*	/	/	/	/
CSc1ccc(-c2nnc(NC(=O)c3ccc([N+](=O)[O-])s3)o2)cc1	-7.0	/	/	/	/
CCNc1nc(NC(C)C)nc(N(n2cnnc2)S(=O)(=O)c2ccc(C)cc2)n1	-7.0	4.7	-4.0	76.1	90.2*
Cc1cccc(CC(=O)Nc2ccc(SCC(=O)N3CCCC3)nn2)c1	-5.0	/	/	/	/
COc1ccc(S(=O)(=O)Nc2ccccc2C(=O)Nc2ccc(OC)cc2[N+](=O)[O-])cc1	44.0*	/	/	/	/
COc1ccc(Cl)cc1S(=O)(=O)N1CCC(S(=O)(=O)CC(C)C)CC1	-10.0	/	/	/	/
COc1cccc(C(=O)OCC(=O)c2c[nH]c3ccccc23)c1OC	3.5	/	-8.6	1.0	-6.7
O=C(Nc1nc(-c2ccccn2)cs1)c1cc(S(=O)(=O)N2CCOCC2)c(Cl)cc1Cl	76.2*	/	/	/	/
O=C(Nc1cccc(-c2csc(Nc3ccc(Cl)cc3)n2)c1)c1ccccc1	-2.2	-11.3	-14.9	15.3	38.3
SMILES	PriA SSB inh	BJeLR lethal	MazF activator	Sa RN4220 lethal	ugtP null kill
CC(Oc1ccc(Cl)cc1Cl)C(=O)NC(=S)N1CCc2ccccc21 (stereo unspecified)	-10.2	-2.0	-9.7	99.0*	98.4*
O=C(Nc1ccccc1)OC1CCCC(NC(=O)c2ccc3nsnc3c2)C1 (stereo unspecified)	-4.0	/	/	/	/
COc1ccc(N/C=C\C(=O)c2ccc(C)cc2)cc1OC	-10.6	-5.1	254.9*	8.5	-1.5
CC(C)NC(=S)NN=Cc1sc(N2CCCCC2)nc1-c1cccs1	-0.9	/	/	1.3	79.8
CN(C)CCCNc1nc(-c2ccccc2)nc2ccccc12	-2.9	-3.5	15.9	0.5	-0.2
O=C(/C=C/c1ccccc1)c1cc(Br)ccc(=O)c1O	-2.6	23.8	-7.3	99.2*	98.7*
O=C(/C=C/c1cccc(C(F)(F)F)c1)Nc1cccc(C(F)(F)F)c1	-44.6	3.0	2.1	99.9*	99.6*
CN=Cc1nc(-c2ccccc2)oc1O	8.5	-2.0	-6.4	-2.5	1.3
CC1CCCN(c2ccc(C(=O)Nc3ccc4c(c3)OCO4)cc2[N+](=O)[O-])C1 (stereo unspecified)	9.9	-4.8	4.6	-1.4	-13.5
CC1(O)CC(c2ccc(Cl)cc2)=NN1C(=O)c1ccc([N+](=O)[O-])cc1 (stereo unspecified)	1.8	18.1	4.3	98.9*	97.8*
C=CCn1c(=O)c(C(=O)Nc2ccc(C)cn2)c(O)c2ccccc21	-7.7	-2.0	1.4	96.2*	100.5*
O=C(CSc1ccc(Cl)cc1)c1ccco1	-0.2	-13.0	-1.1	4.3	81.2
COc1ccc2c(c1)c(C(=O)N/N=C/c1cn(C)c3ccccc13)c(C)n2C	i	-4.9	12.8	/	/
O=S(=O)(c1ccccc1)N1CCC(c2ccccn2)C1 (stereo unspecified)	40.0*	/	/	/	/
CC(C)c1ccc(Nc2nnc(SCC(=O)NCC3CCCO3)s2)cc1 (stereo unspecified)	-15.8	/	2.8	0.4	4.3
O=C(CCCSc1ccc(NC(=O)c2cccs2)nn1)NCc1ccco1	2.0	/	/	/	/
CCNC(=S)NCc1ccc2[nH]c(C)cc2c1	63.0*	-7.7	-13.6	4.0	-0.6
O=C(Nc1nc(-c2ccc(Cl)s2)cs1)c1ccccc1	-13.5	3.7	-11.3	6.2	94.3*
CC(=O)Nc1ccc(S(=O)(=O)NCC2(c3cccs3)CCCC2)c(C)c1	1.0	/	/	/	/
CCOC(=O)c1c(N=CC2C(=O)NC(=O)NC2=O)sc2c1CCC2	9.6	/	/	6.4	4.0
CN(CC#CCNC(=O)CSCc1ccccc1)Cc1ccccc1	-13.0	/	/	/	/
O=[N+]([O-])c1cc(S(=O)(=O)Nc2ccccc2)ccc1N1CCN(c2ccc(O)cc2)CC1	42.9*	-12.6	2.0	6.1	-8.0
O=[N+]([O-])c1ccc(N/N=C2\CC3CC=CC23)c([N+](=O)[O-])c1 (stereo unspecified)	/	1.3	-4.0	/	/
CC(C)[C@H](NC(=O)c1ccccc1Cl)C(=O)Nc1nc(-c2ccccn2)cs1	7.7	5.2	4.8	-4.7	-57.6
Cc1nn(C(C)C(=O)NC2C(=O)N3C(C(=O)O)=C(CSc4nnnn4C)CSC23)cc1Cl (stereo unspecified)	-11.2	8.1	0.3	99.8*	98.6*
SMILES	PriA SSB inh	BJeLR lethal	MazF activator	Sa RN4220 lethal	ugtP null kill
O=C(C[C@@H]1C/C=C\CCCC(=O)OC[C@@H]2CCCN2C1=O)NCCO	/	/	5.0	/	/
CSc1ccccc1OCc1cc(C(=O)N2CCc3[nH]cnc3C2c2ccccn2)no1 (stereo unspecified)	52.4*	-4.7	3.8	2.5	10.5
CCCCOc1ccc(C(=O)NNC(=S)NC(=O)CC)cc1	-1.1	7.0	1.6	93.8*	98.2*
NNc1nc(-c2ccccn2)nc2c1CCC2	165.0*	/	/	/	/
Cc1cccc(NC(=S)N/N=C/c2ccc([N+](=O)[O-])s2)c1	/	1.8	9.5	/	/
CCC(C)NC(=O)CSC1=Nc2ccccc2C2=NC(CC(=O)NCc3ccc(F)cc3)C(=O)N12 (stereo unspecified)	-7.2	-9.9	-2.6	-0.9	1.4
